# Laboratory results published in the supplement of paper PMC8728848.
# The sample as a whole holds a higher share of the strongest signals than the screen did.
# Assays:
# Assay in all cases: glycan array binding signal (z-score within array); higher = stronger binding
# Settings in all cases: glycan notation: IUPAC condensed, linker removed
# [1] = biological target: Fuc(a1-2)Gal(b1-3)GalNAc(a1-3)[Fuc(a1-2)]Gal(b1-4)GlcNAc
# Method in brief: (§1)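 Glycan array binding is given as a within-array Z-score, which can be read as non-binding when negative. The arrays, 3228 of them, came from the Consortium for Functional Glycomics database and were retained only where the protein sequence was available. Z-scores were averaged across arrays of the same protein sequence at different concentrations or buffers and across linkers.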
# [2] = biological target: Fuc(a1-2)Gal(b1-3)GlcNAc(b1-3)[Fuc(a1-2)Gal(b1-3)GlcNAc(b1-6)]GalNAc
# Method in brief: as §1
# [3] = biological target: Fuc(a1-2)Gal(b1-4)[Fuc(a1-3)]GlcNAc(b1-3)Gal(b1-4)[Fuc(a1-3)]GlcNAc(b1-3)Gal(b1-4)[Fuc(a1-3)]GlcNAc
# Method in brief: as §1
# [4] = biological target: Fuc(a1-2)Gal(b1-4)[Fuc(a1-3)]GlcNAc(b1-3)[Neu5Ac(a2-6)Gal(b1-4)GlcNAc(b1-6)]Gal(b1-4)Glc
# Method in brief: as §1
# [5] = biological target: Fuc(a1-2)Gal6S(b1-4)Glc
# Method in brief: as §1
# [6] = biological target: Fuc(a1-2)[Gal(a1-3)]Gal(b1-3)GalNAc
# Method in brief: as §1
# [7] = biological target: Fuc(a1-2)[Gal(a1-3)]Gal(b1-3)GlcNAc(b1-2)Man(a1-3)[Fuc(a1-2)[Gal(a1-3)]Gal(b1-3)GlcNAc(b1-2)Man(a1-6)]Man(b1-4)GlcNAc(b1-4)GlcNAc
# Method in brief: as §1
# [8] = biological target: Fuc(a1-2)[Gal(a1-3)]Gal(b1-4)GlcNAc(b1-3)[Fuc(a1-2)[Gal(a1-3)]Gal(b1-4)GlcNAc(b1-6)]GalNAc
# Method in brief: as §1
# [9] = biological target: Fuc(a1-2)[Gal(a1-3)]Gal(b1-4)[Fuc(a1-3)]GlcNAc(b1-3)GalNAc
# Method in brief: as §1
# [10] = biological target: Fuc(a1-2)[GalNAc(a1-3)]Gal(b1-3)GlcNAc
# Method in brief: as §1
# [11] = biological target: Fuc(a1-3)[Gal(b1-4)]GlcNAc(b1-2)Man
# Method in brief: as §1
# [12] = biological target: Fuc(a1-3)[Gal(b1-4)]GlcNAc(b1-6)GalNAc
# Method in brief: as §1
# [13] = biological target: Fuc(a1-3)[GalNAc(b1-4)]GlcNAc
# Method in brief: as §1
# [14] = biological target: Gal(a1-3)Gal(b1-4)GlcNAc(b1-3)GalNAc
# Method in brief: as §1
# [15] = biological target: Gal(a1-3)[Gal(a1-4)]Gal(b1-4)GlcNAc
# Method in brief: as §1
# [16] = biological target: Gal(b1-3)GalNAc(a1-3)[Fuc(a1-2)]Gal(b1-4)GlcNAc
# Method in brief: as §1
# [17] = biological target: Gal(b1-3)GlcNAc(b1-2)[Gal(b1-3)GlcNAc(b1-6)]Man(a1-6)[Gal(b1-3)GlcNAc(b1-2)Man(a1-3)]Man(b1-4)GlcNAc(b1-4)GlcNAc
# Method in brief: as §1
# [18] = biological target: Gal(b1-3)GlcNAc(b1-6)GalNAc
# Method in brief: as §1
# [19] = biological target: Gal(b1-3)[Fuc(a1-4)]GlcNAc(b1-6)GalNAc
# Method in brief: as §1
# [20] = biological target: Gal(b1-4)GalNAc(a1-3)[Fuc(a1-2)]Gal(b1-4)GlcNAc
# Method in brief: as §1
# [21] = biological target: Gal(b1-4)GlcNAc(b1-2)Man(a1-6)Man(b1-4)GlcNAc(b1-4)GlcNAc
# Method in brief: as §1
# [22] = biological target: Gal(b1-4)GlcNAc(b1-3)Gal(b1-4)GlcNAc(b1-2)Man(a1-3)[Gal(b1-4)GlcNAc(b1-3)Gal(b1-4)GlcNAc(b1-2)Man(a1-6)]Man(b1-4)GlcNAc(b1-4)GlcNAc
# Method in brief: as §1
# [23] = biological target: Gal(b1-4)GlcNAc(b1-3)Gal(b1-4)GlcNAc(b1-2)[Gal(b1-4)GlcNAc(b1-3)Gal(b1-4)GlcNAc(b1-6)]Man(a1-6)[Gal(b1-4)GlcNAc(b1-3)Gal(b1-4)GlcNAc(b1-2)Man(a1-3)]Man(b1-4)GlcNAc(b1-4)GlcNAc
# Method in brief: as §1
# [24] = biological target: Gal(b1-4)GlcNAc(b1-3)Gal(b1-4)GlcNAc(b1-2)[Gal(b1-4)GlcNAc(b1-3)Gal(b1-4)GlcNAc(b1-6)]Man(a1-6)[Gal(b1-4)GlcNAc(b1-3)Gal(b1-4)GlcNAc(b1-2)Man(a1-3)]Man(b1-4)GlcNAc(b1-4)[Fuc(a1-6)]GlcNAc
# Method in brief: as §1
# [25] = biological target: Gal(b1-4)GlcNAc(b1-3)Gal(b1-4)GlcNAc(b1-3)Gal(b1-4)GlcNAc(b1-3)Gal(b1-4)GlcNAc(b1-2)[Gal(b1-4)GlcNAc(b1-3)Gal(b1-4)GlcNAc(b1-3)Gal(b1-4)GlcNAc(b1-3)Gal(b1-4)GlcNAc(b1-6)]Man(a1-6)[Gal(b1-4)GlcNAc(b1-3)Gal(b1-4)GlcNAc(b1-3)Gal(b1-4)GlcNAc(b1-3)Gal(b1-4)GlcNAc(b1-2)Man(a1-3)]Man(b1-4)GlcNAc(b1-4)[Fuc(a1-6)]GlcNAc
# Method in brief: as §1
# [26] = biological target: Gal(b1-4)GlcNAc(b1-3)Gal(b1-4)GlcNAc(b1-3)Gal(b1-4)GlcNAc(b1-3)Gal(b1-4)GlcNAc(b1-3)Gal(b1-4)GlcNAc(b1-2)[Gal(b1-4)GlcNAc(b1-3)Gal(b1-4)GlcNAc(b1-3)Gal(b1-4)GlcNAc(b1-3)Gal(b1-4)GlcNAc(b1-3)Gal(b1-4)GlcNAc(b1-6)]Man(a1-6)[Gal(b1-4)GlcNAc(b1-3)Gal(b1-4)GlcNAc(b1-3)Gal(b1-4)GlcNAc(b1-3)Gal(b1-4)GlcNAc(b1-3)Gal(b1-4)GlcNAc(b1-2)Man(a1-3)]Man(b1-4)GlcNAc(b1-4)[Fuc(a1-6)]GlcNAc
# Method in brief: as §1
# [27] = biological target: Gal(b1-4)GlcNAc(b1-6)Gal(b1-4)GlcNAc
# Method in brief: as §1
# [28] = biological target: Gal3S(b1-3)GlcNAc
# Method in brief: as §1
# [29] = biological target: Gal3S4S(b1-4)GlcNAc
# Method in brief: as §1
binder,measurement,setting,value
PX9961C-bth-497-22-497 (Bacteroides thetaiotaomicron) (protein) DWLDLNTTSSVETGQAIVTLDDAQIALNGIYRLASGHSYYGDNYWYYGDCRAADVQARITKGDGKRVSPYYEYNVLASDNLNIVLPWNTVYKVIRQTNNLIQKIESGSIQSSDTKELNRIKSEALVMRGLSLFNLTRLFGMPYTNDKGASLGVPIETSPSDPTHKPSRSTVAQCYEQVVSDMSNALSGLRQETSNGYINYWAAQALLSRVYLNMGEYQKAYDAATDVIKNNGGRYQLYSYEEYPNVWGQDFQSESLFELYITLSEPSGGTGGEGAPMVYANEATVDWNNLILSEDFLNLLNEDPKDVRHCLTKESVIENNTGLPAAAMHEKVYLAKFPGKTGDDPKTNNICIIRLSEVYLNAAEAGLKKGTDIEEAQGYLNDIISRRTTDTSQQVSTETFTLDRILKERRKELVGEGEVFYDYLRNGLAIERKGSWHLETLKASNAQKIEATDLRIALPIPQSEIDANPNIQQNPR,glycan array binding signal (z-score),[1],-0.6
same,glycan array binding signal (z-score),[2],0.12
same,glycan array binding signal (z-score),[3],-0.517
same,glycan array binding signal (z-score),[4],-0.648
same,glycan array binding signal (z-score),[5],-0.078
same,glycan array binding signal (z-score),[6],-0.3
same,glycan array binding signal (z-score),[7],1.08
same,glycan array binding signal (z-score),[8],-0.459
same,glycan array binding signal (z-score),[9],-0.284
same,glycan array binding signal (z-score),[10],-0.776
same,glycan array binding signal (z-score),[11],1.56
same,glycan array binding signal (z-score),[12],0.511
same,glycan array binding signal (z-score),[13],0.598
same,glycan array binding signal (z-score),[14],-0.646
same,glycan array binding signal (z-score),[15],2.48
same,glycan array binding signal (z-score),[16],-0.307
same,glycan array binding signal (z-score),[17],14.1
same,glycan array binding signal (z-score),[18],-0.427
same,glycan array binding signal (z-score),[19],-0.101
same,glycan array binding signal (z-score),[20],-0.203
same,glycan array binding signal (z-score),[21],-0.302
same,glycan array binding signal (z-score),[22],1.26
same,glycan array binding signal (z-score),[23],2.36
same,glycan array binding signal (z-score),[24],2.08
same,glycan array binding signal (z-score),[25],-0.171
same,glycan array binding signal (z-score),[26],7.33
same,glycan array binding signal (z-score),[27],-0.211
same,glycan array binding signal (z-score),[28],-0.219
same,glycan array binding signal (z-score),[29],0.105
